Source: PubChem BioAssay (several laboratories)
Most compounds without a hit are left out; they make up all but 1.1% or so of the library.
ABCB6 inh MLPCN = inhibitors of human ABC transporter ABCB6. AID 602162. K562-ABCB6 porphyrin accumulation, flow cytometry, 1 h; active compounds read low. hit rate 0.19% among 360,000. fluorescence ratio to DMSO, % at 10 µM;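 active = fluorescence ratio to DMSO below 75%, the collection mean minus 3 SD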;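 note: signal is porphyrin accumulated inside mitochondria; 100% equals median channel fluorescence of DMSO control wells; lower ratio means ABCB6 inhibition with less porphyrin fluorescence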
Exocytosis inh = lytic granule exocytosis inhibition. TALL-104 LAMP-1 surface exposure, flow cytometry; cells stimulated with thapsigargin and PMA. inhibition, % at 10 µM. hit rate 0.66% among 360,000;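 active = inhibition above about 55%, limit read from the data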
VLA-4 inh = inhibition in a human VLA-4 binding assay; inhibition, % (about 7 µM as worked out from the volumes in the protocol); VLA-4 expressing cells, ligand binding flow cytometry; AID 2557; P13612; hit rate 0.2% among 330,000; in the data active = inhibition above about 50%
CaV13 ICDI inh = Primary screen for inhibitors of IQ motif and Ca2+-dependent inactivation inhibitor domain binding in CACNA1D, Förster resonance energy transfer in living cells, …; AID 743397; HEK cells, CFP/YFP FRET ICDI-IQ, plate reader, 10 min; percent FRET-ratio fall versus neutral wells; hit rate 0.098% among 340,000; inhibition, % at 12.3 µM;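 active = mean replicate inhibition of at least 30% and at least 1% of replicates passing that level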;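 note: 0% = median of the neutral control wells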
Exocytosis CP01 = lytic granule exocytosis inhibition | shares compounds with Exocytosis inh | AID 651954 | inhibition, % at 10 µM | TALL-104 cells, LAMP-1 externalization, flow cytometry; stimulated with PMA plus thapsigargin | hit rate 11% among 1,500; in the data active = inhibition above about 60%;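 note: 0% = stimulated vehicle wells and 100% = unstimulated wells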
Numbers without * were called inactive; i = inactive; · = no result shown.

SMILES	ABCB6 inh MLPCN	Exocytosis inh	VLA-4 inh	CaV13 ICDI inh	Exocytosis CP01
O=C(NC1CCCCC1)c1ccccc1NC(=S)NC(=O)C1CC1	92	-4	1	-6	·
COc1ccccc1CNC(=O)C1(c2ccc(Cl)cc2)CC1	103	0	3	-15	·
CCCOc1ccc(-c2nc(N3CCN(CC)CC3)c3ccccc3n2)cc1	99	82*	11	-4	-10
CN(CC1CCN(CCc2cccc(C(F)(F)F)c2)CC1)C(=O)c1ccc(F)cc1	95	48	8	-18	·
COc1ccccc1C(O)P(=O)(OCC(C)C)c1ccc(N(C)C)cc1 (stereo not given)	100	17	5	-18	·
CCN(CC)S(=O)(=O)c1ccc(Oc2ccccc2OC)cc1	99	69*	-10	-5	-3
COc1ccc(C(=O)C2CCCN(Cc3cc(Cl)ccc3O)C2)c(OC)c1 (stereo not given)	96	1	6	0	·
c1cncc(-c2nc(NCc3cccs3)c3ccccc3n2)c1	93	8	16	8	·
COCCCNC(=O)C[C@H]1C[C@@]2(C(=O)OC)C(=C[C@H](C(C)(C)C)O[C@@H]2C)N(CCC2=CCCCC2)C1=O	·	·	·	-7	·
Clc1cccc(Cl)c1C1Nc2cccc3cccc(c23)N1	128	85*	-7	-3	46
Fc1ccccc1CNc1nc(-c2cccnc2)nc2ccccc12	101	81*	-3	-2	-10
O=C(C(O)c1ccccc1)N1CCN(S(=O)(=O)c2ccc(C(F)(F)F)cc2)CC1 (stereo not given)	·	9	·	-6	·
COc1cc2c(cc1OC)[C@@H]1Cc3cc4c(cc3[C@H](C2)N1C)OCO4	93	79*	-5	-4	-14
O=C1CCC[C@@H]2C[C@@]3(C[C@@H]4CCN1[C@H]24)Nc1cc(Cl)ccc1NC3=NC1CCCCC1	104	76*	·	-10	-12
C[C@H](O)[C@@H]1C(=O)N2CCc3c([nH]c4c(-c5ccc6c(c5)OCO6)cccc34)[C@@H]2C[C@@H]1N(C)C(=O)NC1CCCCC1	·	·	·	-4	·
COC(=O)N1C[C@H](Oc2ncccn2)[C@H]2C[C@@H]1c1ccccc1O2	·	·	·	-5	·
Cc1c([C@@H]2C[C@H]3CN(Cc4cccc(Cl)c4)C(=O)[C@]34CCCN24)cnn1C	98	78*	27	-5	-3
CN(c1ccccc1)S(=O)(=O)c1ccc(C(=O)NCCc2ccc(F)cc2)cc1	95	72*	8	-4	-4
Cc1ccc([N+](=O)[O-])cc1NC(=O)CCCOc1ccccc1	98	1	16	-6	·
OCC1(CCOc2ccccc2)CCN(Cc2ccccc2OC(F)F)CC1	101	12	8	-2	·
CCCc1cc2c(OC)ccc(O)c2c(=O)n1C	·	·	·	-4	·
N#CCOC(=O)[C@H](Cc1c[nH]c2ccccc12)NS(=O)(=O)c1ccc(Cl)cc1	95	57*	-14	-5	52
COC(=O)c1ccc(OC(=O)c2ccccc2F)cc1	·	·	-13	-2	·
CCC(=O)c1ccccc1OCCCN1CCC(Cc2ccccc2)CC1	90	65*	15	-5	-8
CN(C)CCn1c(=N)n(CC(O)c2ccc(Cl)c(Cl)c2)c2ccccc21 (stereo not given)	106	85*	7	-5	-13
COc1ccc(C(=O)NCC2CCN(C(=O)C(=O)c3cccs3)CC2)c(OC)c1	·	·	·	-10	·
CCOC(=O)c1c(CSc2ccccc2)n(C)c2ccc(O)c(CN3CCN(C)CC3)c12	95	59*	0	-14	-3
O=C(Nc1ccccc1-c1nnc(SCc2ccccc2)o1)c1ccccc1	98	67*	-7	-6	-10
CC(C)(C)c1ccc(C#C[C@@H]2C=C[C@H]3OC(=O)CC/C=C/CCC(=O)OC[C@H]3O2)cc1	·	·	·	-4	·
Cc1noc(C)c1S(=O)(=O)N(CC(=O)NC(C)c1ccccc1)c1ccc(C(C)C)cc1 (stereo not given)	100	70*	3	-3	-4
